Test results reported in ChEMBL document CHEMBL4513216, “Probing the Open Global Health Chemical Diversity Library for Multistage-Active Starting Points for Next-Generation Antimalarials” (ACS Infect Dis, 2020).
Among all 68,000 compounds or so, about 2,700 (4%) showed an effect of 50% or more. The full list was thinned out, with strong results kept by preference.

What follows are compounds tested on Plasmodium berghei (assay: Screen against P. berghei liver stage (PbLuc), transformed with Luciferase, at 2uM). Conditions: tested at 2 uM.
Format: functional, HepG2
With `COCCNC(=O)C1(Cc2ccccc2-c2ccncc2)CCOCC1` the INHIBITION was 52.82%.
With `COc1ncccc1C(=O)N1CCC(Nc2ccc(C)nn2)CC1` the INHIBITION was 62.13%.
`NCC(c1ccc(Cl)cc1)N1CCc2sccc2C1` (configuration not stated) showed an INHIBITION of -5.59%.
With `Cc1nnc(C(C)N(C)Cc2c(C)nn(-c3ccccc3)c2C)o1` (configuration not stated) the INHIBITION was 52.08%.
`O=C(NCCCN1CCOCC1)c1ccnc(OCc2ccccc2)c1` gave an INHIBITION of -47.27%.
With `Cc1noc(CN(C)C2CCCN(Cc3noc(C4CC4)n3)C2)n1` (configuration not stated) the INHIBITION was -23.42%.
For `O=C(CCNc1ncccn1)N1CCN(c2nccs2)CC1`, the INHIBITION was 9.41%.
With `Cn1cc(-c2nc(CN3CCc4c(ncn4C)C3)cs2)cn1` the INHIBITION was 14.06%.
Work on `CCS(=O)(=O)N1CCOC2(CCCN(c3ccccn3)C2)C1` (configuration not stated) yielded an INHIBITION of 29.45%.
For `Cc1ncsc1C(=O)N(C)Cc1ccc(Br)o1`, the INHIBITION was -21.99%.
For `COc1ccc(CNC(=O)Nc2cccnc2N2CCCC2)cc1O`, the INHIBITION was 24.15%.
`CC(NC(=O)CCc1nc(C(C)(C)C)no1)c1nnc2n1CCC2` (configuration not stated) gave an INHIBITION of 64.2%.
For `Cc1cnn(C2CCCN(C(=O)CCCNc3ncccn3)C2)c1` (configuration not stated), the INHIBITION was -34.45%.
In the case of `Cc1nc(N2CCN(C(=O)c3ccco3)CC2)c2c(n1)c(C)nn2C`, the INHIBITION is reported as 1.77%.
In the case of `COc1ccc(Cl)cc1CC(=O)NS(=O)(=O)c1ccc(C(N)=O)cc1`, the INHIBITION is reported as 58.96%.
`CC(=O)NCCCSC1CCN(c2ccccc2F)C1=O` (configuration not stated) was tested, and the INHIBITION was 75.22%.
For `Cc1noc(C)c1CN1CCn2cc(CNc3ccccn3)nc2C1`, the INHIBITION was 6.07%.
Work on `O=C(NCCc1ccccc1)N1CCC(C2OCCO2)CC1` yielded an INHIBITION of 5.92%.
For `O=C(NCCN1CCCC(CO)C1)c1ccc2sccc2c1` (configuration not stated), the INHIBITION was 13.99%.
`CC(C)NC(=O)Cn1cc(-c2ccccc2)cn1` gave an INHIBITION of -42.92%.
Work on `CC[C@@H](CO)Nc1nccc(-c2c[nH]c3cc(C(=O)OC)ccc23)n1` yielded an INHIBITION of 17.01%.
In the case of `COc1ccc(CN2CCc3ncnc(OC(C)C)c3CC2)cc1`, the INHIBITION is reported as 10.69%.
In the case of `CN(C)Cc1cnc2n1CCN(C(=O)Cc1cccc(F)c1)CC2`, the INHIBITION is reported as 54.82%.
In the case of `CC(NCc1cnn(C)c1)c1ccc(OCc2nccn2C)cc1` (configuration not stated), the INHIBITION is reported as 37.18%.
Compound `CCO[C@H]1CO[C@@]2(CCCN(S(=O)(=O)c3cccnc3)C2)C1` has an INHIBITION of 50.35%.
`CN1CCN(C[C@H]2CC[C@@H](Cc3ccc4c(c3)OCO4)O2)CC1` showed an INHIBITION of 25.69%.
Work on `COc1cccc(CC(=O)N2CC[C@@H]3[C@H](CC2)N(C)CCS3(=O)=O)c1` yielded an INHIBITION of 4.38%.
For `CN1CC2(CCN(C(=O)CCc3nc4cccnc4n3C)C2)OC1=O` (configuration not stated), the INHIBITION was -31.03%.
In the case of `CN(C)CC(=O)N1Cc2nc(C(=O)NCc3ccncc3)oc2C1`, the INHIBITION is reported as 52.08%.
`NC(=O)CC1CCCN(c2cncc(OCc3ccccc3)n2)C1` (configuration not stated) gave an INHIBITION of 31.78%.
`Cn1cc(NS(=O)(=O)c2ccc(C(F)(F)F)cc2)ccc1=O` showed an INHIBITION of 21.83%.
Compound `Cc1ccccc1[C@@H]1CN(Cc2c(C)noc2C)C[C@H]1C(=O)O` has an INHIBITION of -18.65%.
For `COc1cccc(NC(=O)C(C)Cn2cc(Cl)cn2)c1` (configuration not stated), the INHIBITION was 36.45%.
Work on `O=C(c1ccc(F)cc1)N1CCC2(CCCN2CC2CC2)CC1` yielded an INHIBITION of -38.96%.
With `COc1cccn(CC(=O)N(C)CCCOc2c(C)cccc2C)c1=O` the INHIBITION was -30.49%.
In the case of `CC(NCC1CCN(CCO)CC1)c1cccnc1` (configuration not stated), the INHIBITION is reported as -4.09%.
Compound `CCC(C)N(Cc1ccncc1)C(=O)CCSC` (configuration not stated) has an INHIBITION of -20.95%.
Work on `CSC1(CNC(=O)NCc2sccc2C)CCOCC1` yielded an INHIBITION of 13.58%.
`CCNC(=O)CN1CCCC(c2ccc(C(=O)O)cc2)C1` (configuration not stated) gave an INHIBITION of 2.06%.
Work on `CCC[C@H]1CN(C(=O)CCn2ccccc2=O)C[C@@H]1NS(C)(=O)=O` yielded an INHIBITION of 25.9%.
`CS(=O)(=O)NCCNc1ncnc2cccc(F)c12` showed an INHIBITION of 17.73%.
Work on `CN1C(=O)C2(CCNCC2)c2cc(F)ccc21` yielded an INHIBITION of 37.75%.
Compound `CC1CCc2nn(CCNC(=O)c3cccs3)c(=O)cc2C1` (configuration not stated) has an INHIBITION of 28.82%.
`Cc1ccc(-c2noc(CN3CCOC(CN(C)C)C3)n2)cc1F` (configuration not stated) was tested, and the INHIBITION was -19.76%.
`O=C(NCc1nnc2n1CCCCC2)N1CCC2(CCCCC2)C1` showed an INHIBITION of 55.36%.
For `CN(C)CC(=O)N1CCOC2(CCCN(c3ncccc3F)C2)C1` (configuration not stated), the INHIBITION was -15.88%.
`Cc1nc(CN2CCC(N3CCN(C)C3=O)CC2)no1` showed an INHIBITION of 40.17%.
With `O=S(=O)(NCC1OCCc2cn(CC3CCOCC3)nc21)C1CC1` (configuration not stated) the INHIBITION was 24.43%.
Compound `COc1cccc(C(O)CNC(=O)CC2CCCCC2)c1` (configuration not stated) has an INHIBITION of 51.96%.
`COC(=O)NCC(=O)N1CCC(Oc2cccc(C)c2)CC1` was tested, and the INHIBITION was -31.79%.
`CCn1cc(Cl)c(C(=O)NCCCO)n1` was tested, and the INHIBITION was 12.84%.
Work on `O=C(Nc1nncs1)NC1CCCc2c1cnn2CCO` (configuration not stated) yielded an INHIBITION of 8.27%.
